Shown are actives, neighbours in structure and some others; about 3.8% of the full set was active somewhere.
697 NFkB inh: inhibitors of the PMA/ionomycin-induced NF-kB reporter in 697 B cells | 330,000 compounds, 0.33% hits | 697 B-cell NF-kB luciferase reporter, 16 h | inhibition, % at 4 µM; in the data active = inhibition above about 35%
Jurkat NFkB inh: lowers PMA/ionomycin-induced NF-kB signal in Jurkat cells | PMA/ionomycin-induced NF-kB luciferase reporter, luminescence | inhibition, % at 4 µM | 330,000 compounds, 0.53% hits; in the data active = inhibition above about 50%
Beta cell apopt: blocks beta cell apoptosis; 300,000 compounds, 0.8% hits; INS-1E cytokine-induced death, ATP luminescence, 48 h; percent of positive-control rescue, neutral wells zero; AID 435005; protection from apoptosis, % (test concentration not listed);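 active = Every replicate reaches about 75%, or at least half do and their mean reaches it too, limit read from the data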;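 also: 0% = cytokine-treated negative control wells and 100% = positive control rescue; higher means more ATP so stronger rescue from cytokine killing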
NTR1 agonist: activates human neurotensin receptor 1 | NTR1-U2OS beta-arrestin-GFP spot imaging, agonist mode | activation, % at 20 µM | 330,000 compounds, 0.17% hits;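 active = activation at or above 40% of the spot to cytoplasm intensity ratio, with at least 20 cells analyzed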;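 also: 0% = DMSO without peptide and 100% = 100 nM NTR1 peptide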
A1 inh: inhibitors of the anti-apoptotic protein A1, read as caspase activation; MEF A1-2A-BIM cells, Caspase-Glo 3/7 luminescence, 3 h; percent of clofoctol response, vehicle zero; caspase activation, % (test concentration not listed); 330,000 compounds, 0.066% hits;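 active = over half of replicate activation scores above 10%, or exactly half above 10 with the replicate mean above 10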
Mdm2-MdmX inh: inhibitors of human Mdm2/MdmX interaction | O15151+Q00987 | SaOS-2 split-luciferase Mdm2/MdmX complementation, luminescence | inhibition, % at 8 µM | 330,000 compounds, 3% hits | AID 485346;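 active = inhibition of at least 50% at 8 µM in the primary screen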
Target sequence (O15151 whole entry, looked up): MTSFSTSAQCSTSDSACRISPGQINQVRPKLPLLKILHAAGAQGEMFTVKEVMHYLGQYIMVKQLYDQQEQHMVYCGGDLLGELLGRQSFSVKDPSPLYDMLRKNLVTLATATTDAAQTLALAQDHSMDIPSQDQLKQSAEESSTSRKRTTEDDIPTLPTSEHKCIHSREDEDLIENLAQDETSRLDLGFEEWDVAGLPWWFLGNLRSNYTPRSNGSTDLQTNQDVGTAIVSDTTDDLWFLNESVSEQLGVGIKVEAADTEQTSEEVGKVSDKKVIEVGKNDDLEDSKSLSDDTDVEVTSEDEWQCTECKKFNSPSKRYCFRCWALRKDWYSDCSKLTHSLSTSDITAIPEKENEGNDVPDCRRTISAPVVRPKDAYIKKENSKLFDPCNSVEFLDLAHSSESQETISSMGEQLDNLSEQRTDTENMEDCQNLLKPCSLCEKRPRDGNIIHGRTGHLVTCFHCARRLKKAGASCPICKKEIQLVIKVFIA
Target sequence (Q00987 whole entry, looked up): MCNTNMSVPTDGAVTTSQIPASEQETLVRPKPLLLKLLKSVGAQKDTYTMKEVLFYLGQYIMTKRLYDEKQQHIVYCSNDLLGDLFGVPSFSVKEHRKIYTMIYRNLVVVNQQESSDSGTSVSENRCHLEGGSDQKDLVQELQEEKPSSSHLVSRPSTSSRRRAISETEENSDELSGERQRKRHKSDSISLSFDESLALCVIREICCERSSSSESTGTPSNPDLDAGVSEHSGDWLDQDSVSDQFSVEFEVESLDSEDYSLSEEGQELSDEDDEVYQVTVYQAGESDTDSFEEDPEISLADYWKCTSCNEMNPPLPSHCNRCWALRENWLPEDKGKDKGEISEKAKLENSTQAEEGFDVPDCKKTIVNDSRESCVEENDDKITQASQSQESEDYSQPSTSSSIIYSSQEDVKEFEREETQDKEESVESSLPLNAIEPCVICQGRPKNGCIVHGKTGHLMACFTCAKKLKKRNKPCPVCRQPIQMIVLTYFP
Mdm2-MdmX conf: confirmation of human Mdm2/MdmX interaction inhibitors; shares compounds with Mdm2-MdmX inh; Mdm2-MdmX binding, luminescent assay; inhibition, % at 8 µM; 10,000 compounds, 55% hits; AID 489028; in the data active = inhibition above about 40%
FLuc counter: inhibits full-length luciferase, flagging false Mdm2/MdmX hits | shares compounds with Mdm2-MdmX inh | SaOS-2 full-length luciferase counterscreen, luminescence | AID 504607 | inhibition, % at 8 µM | 6,200 compounds, 77% hits;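 active = mean inhibition at 8 µM reaching about 37%, which flags the compound as non-specific, limit read from the data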;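 also: p53-null SaOS-2 cells with luciferase driven by a doxycycline-inducible promoter; compound on cells about two nights before reading with doxycycline added after day one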
Numbers without * were called inactive; . = no result shown.

SMILES | 697 NFkB inh | Jurkat NFkB inh | Beta cell apopt | NTR1 agonist | A1 inh | Mdm2-MdmX inh | Mdm2-MdmX conf | FLuc counter
CN(Cc1cccs1)C(=O)C1CCN(S(=O)(=O)c2ccccc2)CC1 | 18.0 | 3.1 | -5.1 | 1.7 | -0.2 | 20.3 | . | .
Cc1ccc(Cl)cc1N1CCN(C(=O)Cc2csc(Nc3nc(=S)[nH]c4ccccc34)n2)CC1 | -6.9 | 6.8 | 11.6 | 0.8 | 0.4 | 55.3* | 9.1 | .
c1ccc(C2C3=C(CCCC3)Nc3ncnn32)cc1 (centres undefined) | 18.7 | -1.0 | -2.0 | 2.2 | 0.4 | 23.7 | . | .
Cc1cccc(OCC(O)Cn2c(=N)n(CCN3CCCCC3)c3ccccc32)c1 (centres undefined) | -13.4 | 2.2 | 16.8 | 1.3 | 0.8 | 53.1* | 46.4* | 61.3*
O=C(Nc1c[nH]c2c(Cl)cccc2c1=O)N1CCN(c2ccccn2)CC1 | -32.0 | -8.8 | -3.8 | 0.4 | 0.1 | 3.8 | . | .
COc1ccc(CC(=O)NNC(=O)c2cnccn2)cc1 | 9.9 | 6.8 | -7.9 | -1.8 | 0.8 | 5.6 | . | .
COc1ccc(/C=C2\SC(=S)N(CCCC(=O)Nc3ccccc3C(=O)O)C2=O)cc1OC | 8.2 | 23.1 | -3.7 | 1.5 | 0.0 | 11.1 | . | .
O=C(Oc1ccc2ccccc2c1)c1ccco1 | 18.5 | 4.3 | -6.8 | -2.0 | -0.4 | -4.6 | . | .
COc1cc2ccccc2cc1C(=O)NNC(=O)c1ccccc1O | -22.7 | 3.4 | 7.5 | 1.3 | 0.1 | 55.7* | 48.0* | 40.4*
O=C1/C(=C/c2cccc(Cl)c2)SC(=S)N1CCC(=O)N1CCCCC1CCO (centres undefined) | -7.7 | 15.4 | . | 7.9 | -0.4 | 63.2* | 40.6* | 39.1*
CCNC(=O)c1ccc(NC(=O)CC2SC(N3CCCC3)=NC2=O)cc1 (centres undefined) | -41.2 | -2.0 | -5.3 | -0.6 | 0.7 | -13.5 | . | .
CCOC(=O)C1=C(c2ccccc2)NC(N)=NC1c1ccc(OCc2ccc(C(=O)OC)cc2)cc1 (centres undefined) | -12.8 | 18.9 | -4.2 | 23.8 | 0.6 | 100.1* | 35.4 | 72.3*
CCCCCCC[C@@H](C/C=C/CCC(=O)N(C)C/C(=C/Cl)C/C(=C\C(=O)N1CC(OC)=CC1=O)OC)OC | -86.8 | 7.1 | 38.9 | 37.4 | -0.7 | 60.4* | -19.7 | .
CCc1nn(CC(=O)NCCCc2ccccc2)c(=O)c2cc3cc(F)ccc3n12 | -5.4 | 18.2 | -0.6 | 0.4 | 0.7 | 55.5* | -0.9 | .
O=C(/C=C/c1ccc2ccccc2n1)N1CCN(S(=O)(=O)c2ccc(F)cc2)CC1 | 9.8 | 4.4 | -6.0 | 3.4 | 0.2 | 61.0* | 76.1* | 35.1
COc1ccc(Cl)cc1NC(=O)NCC1CCN(Cc2cc(C)ccc2C)CC1 | 1.7 | 20.6 | 6.3 | 4.6 | -5.3 | 57.7* | 36.3 | .
O=C(Cn1ccccc1=O)Nc1ccc(Cl)c(S(=O)(=O)N2CCCCC2)c1 | -21.2 | 5.2 | -4.9 | -1.3 | -0.8 | 15.2 | . | .
O=C(Nc1ccccc1Cl)c1ccc(S(=O)(=O)NCC2CCCO2)cc1 (centres undefined) | 16.6 | 4.7 | -2.8 | 0.1 | 0.1 | 2.6 | . | .
O=C(Nc1ccc2nc3n(c(=O)c2c1)CCCCC3)c1ccccc1[N+](=O)[O-] | 7.7 | -18.3 | -3.6 | 1.7 | -0.9 | -0.1 | . | .
COc1ccc(CNC(=O)CN2C(=O)CSc3ccc(S(=O)(=O)N4CCOCC4)cc32)c(OC)c1 | 1.6 | -10.5 | 4.6 | -0.2 | 0.4 | 3.5 | . | .
COc1ccc(C[C@H]2CN3C(=NC[C@@H]3Cc3ccc(O)cc3)N2CCNC(=O)c2ccc(C)c(Br)c2)cc1 | -6.6 | 28.0 | 26.0 | 21.5 | 0.2 | 52.8* | 25.7 | .
Cc1cc(=O)oc2cc(OCc3nnc(-c4ccccc4Br)o3)ccc12 | -22.3 | -7.1 | 0.7 | 4.5 | 0.3 | 17.7 | . | .
O=C(Cc1ccccc1Cl)N/N=C/c1cccnc1 | -3.9 | -3.0 | -3.7 | 1.2 | 0.9 | 9.2 | . | .
CC1CCc2cc(F)cc3c(O)c(C(=O)NCC4CCCO4)c(=O)n1c23 (centres undefined) | 0.3 | -16.6 | -0.9 | -3.8 | -0.5 | 70.6* | 44.0* | 21.7
Cc1nc(C(=O)NC2CCCCC2)sc1C1(C)CC(c2cccnc2)=NO1 (centres undefined) | 6.1 | 22.7 | 1.4 | 0.8 | 0.7 | 11.8 | . | .
SMILES | 697 NFkB inh | Jurkat NFkB inh | Beta cell apopt | NTR1 agonist | A1 inh | Mdm2-MdmX inh | Mdm2-MdmX conf | FLuc counter
O=C(Cc1ccccc1)N/N=C/c1cc(Br)cc(Br)c1O | 13.0 | -9.7 | 72.6 | 0.7 | 1.2 | 59.4* | 73.2* | 43.7*
CN(c1ncnc(N)c1[N+](=O)[O-])C1CCCCC1 | -18.0 | 22.3 | -26.1 | 2.0 | -1.3 | 80.2* | 81.6* | 51.3*
CCCN1CCc2c(sc(NC(=O)c3ccc(S(=O)(=O)N4CCN(C(=O)OCC)CC4)cc3)c2C(N)=O)C1 | -9.4 | 1.6 | . | 0.3 | 1.0 | -18.3 | . | .
Cc1cccc(CNC(=O)C2CCC(=O)N(CCc3cccc(F)c3)C2)n1 (centres undefined) | 11.0 | 16.8 | . | 2.2 | . | -3.6 | . | .
COc1ccc(-n2ncc3c(N(C)C4CCCCC4)ncnc32)cc1 | -162.1 | -5.0 | -5.1 | 7.3 | -1.0 | 88.4* | 91.7* | 101.9*
CCN(CC)C(=O)Cn1cc(S(=O)(=O)CC(=O)N2CC(C)OC(C)C2)c2ccccc21 (centres undefined) | 18.9 | 8.5 | -5.1 | 0.2 | 0.0 | 5.5 | . | .
CC1=Nc2ccccc2/C1=C/c1sc(=N)n(-c2nccs2)c1O | 12.9 | -0.3 | 56.8 | -2.1 | -0.1 | 99.3* | 67.0* | 21.8
COc1ccc(NC(=O)c2cc3nc(-c4ccccc4)cc(-c4ccccc4)n3n2)c(OC)c1 | -12.3 | -3.3 | 9.6 | 0.7 | 0.3 | 63.7* | 5.0 | .
COc1ccc(CCNC(=O)c2ccccc2NS(=O)(=O)c2c(F)cccc2F)cc1 | 9.7 | 15.4 | 7.9 | 1.0 | -0.7 | 23.3 | . | .
Nc1c(C(=O)Nc2ccc3c(c2)OCCO3)nnn1Cc1cccc(Cl)c1 | -68.1 | -30.9 | 27.3 | 0.3 | -3.7 | -44.7 | . | .
CC(C)(C)C1=CC(O)(c2ccccc2)C=C(C(C)(C)C)C1=O | 1.4 | 15.2 | 23.8 | 11.6 | 1.1 | -2.7 | . | .
CC(OC(=O)/C=C/c1ccccc1)C(=O)Nc1cccc(C#N)c1 (centres undefined) | 8.5 | 14.9 | -3.8 | 4.3 | 0.8 | 55.8* | 58.2* | 95.2*
CCOc1ccc(NC(=O)N2CCC(NC(=O)C(Cc3ccccc3OC)NC(C)=O)CC2)cc1 (centres undefined) | -1.1 | -2.0 | -1.2 | 0.0 | 1.3 | 11.2 | . | .
COC(CNC(=O)c1cn(C)c2ccc(S(=O)(=O)N(C)C3CCCCC3)cc2c1=O)OC | 7.3 | 3.6 | 2.5 | -0.8 | -0.3 | 17.1 | . | .
Oc1ccc(CN2CCC(Cc3ccccc3)CC2)c2cccnc12 | -153.8 | 40.2 | . | 6.8 | . | 72.8* | 68.7* | 69.4*
CC1(C)CC(=O)C2=C(C1)NC1=C(C(=O)c3ccccc31)C2c1ccc(Cl)cc1 (centres undefined) | -4.8 | 3.8 | 1.2 | 13.8 | 0.6 | 57.7* | 16.8 | .
CCn1cc(C2=NC(C(C)C)CO2)c2ccccc21 (centres undefined) | -2.4 | -15.8 | 1.0 | -3.1 | -1.0 | -14.1 | . | .

Compound activity (PubChem)
